Reference: PubChem BioAssay AID1117319 (Southern Research Institute, 2015)
Where “and” joins values, the source holds several entries; their conditions need not be identical. Equal values may be shown once. About 1,500 (0.58%) of roughly 260,000 compounds were called active. About 5% were inconclusive and are not listed.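 Rule for the calls: active = inhibition above a set limit at one or more doses, reproduced on every date tested; inconclusive = results disagree between test dates, or hit never tested in dose response; inactive = the rest.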 Not all results are given here. Entries with a potency or affinity are not part of this list.

Target: Virion infectivity factor (Human immunodeficiency virus type 1 group M subtype B (isolate BH10)) + Virion infectivity factor (Human immunodeficiency virus type 1 group M subtype B (isolate BRU/LAI)) + Virion infectivity factor (Human immunodeficiency virus type 1 group M subtype B (isolate PCV12)) + Virion infectivity factor (Human immunodeficiency virus type 1 group M subtype B (isolate HXB2)) + DNA dC->dU-editing enzyme APOBEC-3G (Homo sapiens) (UniProt P69720+P69721+P69722+P69723+Q9HC16)
Assay: inhibitors of Vif binding to APOBEC3G peptide, primary screen, biochemical, TR-FRET, GST-Vif 1-94, biotin-A3G peptide, dose response retest (AID 1117319);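 note: Vif residues 1-94 fused to GST binding biotinylated APOBEC3G peptide 110-148; 0% = full assay without inhibitor and 100% = GST in place of GST-Vif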
Conditions: active compounds read high

inhibition, inactive:
CCOCCCNC(=O)c1ccccc1Br 79.3%
CCCNC(=O)c1ccccc1C(=O)NCCC -3.84%
Cc1nn(-c2ccccc2)c(C)c1C1C(C#N)=C(N)Oc2n[nH]c(C)c21 (centres undefined) -0.66%
CCCCC(=O)Nc1cccc(-c2csc(-c3ccccc3)n2)c1 -12.6%
O/N=C1\CC(O)Cc2nonc21 (centres undefined) -4.67%
CCCC(c1nnnn1CC(=O)OCC)N(Cc1cc2ccc(C)cc2[nH]c1=O)C1CCCC1 (centres undefined) 4.45% and 9.64%
CCCC(c1nnnn1CC(=O)OCC)N(Cc1cc2c(C)cc(C)cc2[nH]c1=O)C1CCCC1 (centres undefined) 68.5%
O=C(Nc1ncn[nH]1)c1ccccc1O -9.78%
COc1ccc(N2C(=O)C3C4C=CC(C4)C3C2=O)c(OC)c1 (centres undefined) 1.91%
COc1ccc(NC(=O)CN2CCN(c3ccccc3F)CC2)cc1 8.91%
COC(=O)c1ccc(CN(C(=O)N2CCN(C)CC2)S(=O)(=O)c2ccc(C)cc2)cc1 2.32%
CN1CCN(C(=O)CSc2nc(-c3ccco3)cc(C(F)(F)F)n2)CC1 -4.57%
O=C(CSc1nc(-c2ccco2)cc(C(F)(F)F)n1)N1CCCc2ccccc21 -15.3% and -9.35%
O=C(Nc1ccc(F)cc1)C(=O)C1C(=O)Nc2ccccc21 (centres undefined) -6.37%
O=C(NCc1ccc(/C=c2\sc3n(c2=O)CCN=3)o1)C(=O)Nc1ccccc1 -17%
Cc1ccc(NC(=O)C(=O)NCc2ccc(/C=N/NC(=O)c3c(C)nc4ccccn34)o2)cc1 26.2%
Cc1ccc(NC(=O)C(=O)NCc2ccc(/C=C(/C#N)C(=O)NCc3cccnc3)o2)cc1 7.86%
COC(=O)C1=C(O)/C(=C\c2ccc(OCC(=O)Nc3ccccc3)cc2)N=C1C -9.89%
CCOC(=O)c1ccc(NC(=O)C(=O)NCc2ccc(/C=C(/C#N)C(=O)NCCOC)o2)cc1 -2.3%
CCOC(=O)C1=C(O)/C(=C\c2sccc2C)N=C1C 0.95%
Cc1ccc(NC(=O)C(=O)NCc2ccc(/C=N/NC(=O)c3c(C)nc4cc(C)ccn34)o2)cc1 19.2%
CCOC(=O)C1=C(O)/C(=C\c2cccs2)N=C1C 15.1%
O=C(COC(=O)/C=C/c1cccc(Br)c1)NCCC1=CCCCC1 12.4%
Cc1cc(C(=O)N2CCN(c3ccccc3Cl)CC2)c(C)o1 3.3%
C=CCNc1nc(-c2ccc(OC)cc2OC)cs1 -8.96%
COc1cc(NC(=O)COc2ccc(Cl)cc2)ccc1NC(=O)C(C)C 1.28%
CCCSc1cc(N)cc([N+](=O)[O-])c1 -12.3%
CCN(CC)CCN(C(=O)CCS(=O)(=O)c1ccccc1)c1nc2cc(C)cc(C)c2s1 7.31%
O=C(CSc1ncn[nH]1)Nc1ccc2c(c1)CCC2 -3.75%
N#Cc1ccc(/C=N/NC(=S)Nc2ccc(S(=O)(=O)N3CCOCC3)cc2)cc1 27.6%
O=S(=O)(c1ccc(NC(=S)N/N=C/c2ccc(N3CCOCC3)cc2)cc1)N1CCOCC1 0.51%
CCCOc1ccc(/C=N/NC(=S)Nc2ccccc2[N+](=O)[O-])c(O)c1 5.31%
O=[N+]([O-])c1cc(/C=N/NC(=S)Nc2ccccc2Cl)ccc1Cl 8.67%
CCOc1ccc(/C=N/NC(=O)C(OC)c2ccccc2)cc1 (centres undefined) -8.04%
Cc1nnc(N(C)C(=O)c2cccnc2)s1 -3.79%
COc1ccc(/C=N\NC(=O)c2cccc([N+](=O)[O-])c2)cc1Cn1cc([N+](=O)[O-])cn1 9.14%
COc1ccc(/C=N/NC(=O)c2ccccc2O)cc1Cn1cc([N+](=O)[O-])cn1 22.8%
COc1ccc(/C=N/NC(=O)c2ccccc2)cc1CN1CCN(c2ccc(F)cc2)CC1 1.7%
COc1cc(C(=O)N/N=C/c2ccc(OC)c(CN3CCN(c4ccc(F)cc4)CC3)c2)ccc1O -4.76%
CC(=O)Oc1cc2c(cc1OC(C)=O)C(=O)CCCC2 -3.59%
CCc1cccc2c(C(=O)CSc3nncn3C)c[nH]c12 3.36%
O=C(COC(=O)c1ccccn1)NCc1cccc(Cl)c1 11.7%
CCC1CCCCN1C(=O)c1ccccc1OC1CCN(S(C)(=O)=O)CC1 (centres undefined) 6.69%
Cc1c(Cl)cc(C(C)C)c(O)c1CN1CCOCC1 -0.22%
Oc1c(CN2CCOCC2)cc(-c2ccccc2)cc1CN1CCOCC1 2.33%
O=C(NCCCN1CCOCC1)c1csc2c1CCCC2 -1.89%
CCOc1ccc(-c2cc(C(=O)NCCCN3CCOCC3)c3ccccc3n2)cc1 -4.67%
COc1ccc(C2NC(=O)NC(O)(C(F)(F)F)C2C(=O)c2ccccc2)cc1OC (centres undefined) -3.65%
O=C1NC(c2cn(-c3ccccc3)nc2-c2cccs2)C(C(=O)c2cccnc2)C(O)(C(F)(F)F)N1 (centres undefined) 1.08%
CCC(Oc1ccccc1)C(=O)Nc1ccc(S(=O)(=O)N2CCOCC2)cc1 (centres undefined) 15.9%
CCc1nc(SCC(=O)N2CCCC2)c2ccccc2n1 14.3%
CCOc1cc(C(=O)Nc2ccc(N3CCOCC3)cc2)cc(Br)c1OC 12.9%
O=S(=O)(Nc1cc(C(F)(F)F)ccc1N1CCOCC1)c1ccccc1 2.04%
Cc1ccc(S(=O)(=O)Nc2cc(C(F)(F)F)ccc2N2CCOCC2)cc1 1.57%
COc1ccc(NS(=O)(=O)c2cccc(C(=O)NCC3CCCO3)c2)cc1 (centres undefined) 1.68%
COc1ccccc1N1CCN(CC(=O)Nc2cccc(F)c2)CC1 -5.83%
O=C(CN1CCN(Cc2ccccc2)CC1)Nc1ccc2c(c1)CCC2 -3.36%
O=C(CN1CCCC1)Nc1ccc2c(c1)CCC2 -3.44%
CC1CCN(CCNC(=O)c2ccc(NC(=O)C3CCCO3)cc2)CC1 (centres undefined) 2.71%
O=C(Nc1ccc2c(c1)CN(Cc1ccccc1O)CC2)C1CCCO1 (centres undefined) -4.54%
CCc1ccc(CC)c(S(=O)(=O)Nc2ccc(O)c(C(=O)O)c2)c1 -4.21%
O=C(O)c1ccc(NS(=O)(=O)c2cc(Cl)ccc2Cl)cc1O 3.01%
O=C(Nc1ccc(Br)cc1)C1CCN(C(=O)c2ccc(F)cc2)CC1 -10.6%
CCOC(=O)c1cnc(SCC(=O)OCC(=O)N(CC)C2CCS(=O)(=O)C2)nc1N (centres undefined) 4.12%
COc1cccc(NC(=O)CN(C)C(=O)/C=C/c2cn(Cc3ccccc3)nc2-c2cccnc2)c1 -9.6%
Cc1ccc(S(=O)(=O)N2CCN(C(C(=O)Nc3ccc(F)cc3)c3ccccc3)CC2)cc1 (centres undefined) 69.8%
O=C(Nc1ccc(F)cc1)C(c1ccccc1)N1CCN(S(=O)(=O)c2c(F)cccc2F)CC1 (centres undefined) 22.6%
COc1ccc(N2C=C3C(=O)C(C)(OC(=O)CCc4ccccc4)C(=O)C=C3C=C2c2ccc(C#N)cc2)cc1 (centres undefined) 11.3%
CC(C)OCCCN1C=C2C(=O)C(C)(OC(=O)CCc3ccccc3)C(=O)C=C2C=C1c1ccc(C#N)cc1 (centres undefined) 12.3%
COC(=O)CCC(=O)OC1(C)C(=O)C=C2C=C(C3CC3)N(Cc3ccc(OC)cc3)C=C2C1=O (centres undefined) 31.5%
COC(=O)CCC(=O)OC1(C)C(=O)C=C2C=C(C3CC3)N(CCCOC(C)C)C=C2C1=O (centres undefined) 20.5%
O=[N+]([O-])c1ccc2nc(SCc3ccccc3Cl)sc2c1 2.57%
CC(C)n1c(SCC(=O)N2c3ccccc3Sc3ccccc32)nc2c1c(=O)n(C)c(=O)n2C 1.71%
Cc1ccc2cccc(SCC(=O)NCc3ccco3)c2n1 5.4%
Cc1ccc(S(=O)(=O)N(C)c2ccc(C(=O)NCC(c3ccco3)N3CCCC3)cc2)cc1 (centres undefined) -9.74%
CC(C)(C)c1ccc(/C=C/C(=O)N2CCc3ccccc3C2)cc1 7.01%
Cc1ccc(/C=C/C(=O)N2CCc3ccccc3C2)cc1 0%
CC12CCC(=O)C=C1CCC1C2C(O)CC2(C)C1CCC2(O)C(=O)COC(=O)COCC(=O)O (centres undefined) 0.66%
CNC(=O)COC(=O)c1cc2c(s1)CCCC2 0.25%
COc1ccccc1NC(=O)c1ccc(NC(=O)c2cc3c(s2)CCC3)cc1 -2.47%
Cc1c(/C=N/O)c2ccccn2c1C(=O)c1ccc(F)cc1 -0.95%
CC(C)C1CC(C(F)(F)F)n2nc(C(=O)O)cc2N1 (centres undefined) 7.12%
Cc1cc(C)nc(SCc2nnc(SCC(=O)Nc3nc(-c4ccccc4)cs3)n2C)n1 -21.4%
Cc1ccc(N2CCN(c3ccc(C)cc3)C2c2cccnc2)cc1 -3.62%
Cc1ccc(N2CCN(c3ccc(C)cc3)C2c2ccncc2)cc1 13.1%
N#CCCN(C(=O)COC(=O)c1cc(S(=O)(=O)N2CCOCC2)ccc1Cl)c1ccc(F)cc1 -1.91%
CC(=O)Nc1ccc2nc(NC(=O)CS(=O)(=O)c3ccccc3)sc2c1 5.59%
Cc1ccc(NS(=O)(=O)c2c(C)[nH]c(=O)[nH]c2=O)cc1C 0.84%
Cc1[nH]c(=O)[nH]c(=O)c1S(=O)(=O)Nc1cccc(C(F)(F)F)c1 -6.82%
